“And” between values parts separate entries of the source, which are not always exact repeats. Equal entries are not always repeated. The campaign covered roughly 5,500 compounds. About 2,000 (36%) were called active. Roughly 18% stayed inconclusive and do not appear here. This is one part of the list. Values without a mark were called inactive. Rule as the data show it: active = normalized growth mostly below about 0.91 (no sharp cut-off); inconclusive = no clear call, values can overlap the other calls; inactive = mostly above about 0.92.
Test: chemical genetic growth profiling, strain panel (AID 1159580);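 also: tested at 20 µM; growth read once vehicle control cultures reached saturation at 30 °C; 1 = growth at the plate median or of vehicle wells; lower values mean less growth of the strain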
Details: growth OD

Cn1c(=O)c2c(ncn2C)n(C)c1=O
normalized growth (S. cerevisiae deletion strains, locus YJR043C, strain POL32, active compounds read low): 1.02 | normalized growth (S. cerevisiae deletion strains, locus YJR066W, strain TOR1, active compounds read low): 0.97 | normalized growth (S. cerevisiae deletion strains, locus YJR075W, strain HOC1, active compounds read low): 1 | normalized growth (S. cerevisiae deletion strains, locus YKL009W, strain mrt4, active compounds read low): 1.03 | normalized growth (S. cerevisiae deletion strains, locus YKL068W, active compounds read low): 1.01 | normalized growth (S. cerevisiae deletion strains, locus YKL085W, strain MDH1 (second series), active compounds read low): 0.991 | normalized growth (S. cerevisiae deletion strains, locus YKL085W, strain MDH1, active compounds read low): 0.991 | normalized growth (S. cerevisiae deletion strains, locus YKL160W, strain elf1, active compounds read low): 1.02 | normalized growth (S. cerevisiae deletion strains, locus YKR001C, strain vps1, active compounds read low): 1 | normalized growth (S. cerevisiae deletion strains, locus YKR026C, strain gcn3, active compounds read low): 0.965 | normalized growth (S. cerevisiae deletion strains, locus YKR091W, strain srl3, active compounds read low): 0.969 | normalized growth (S. cerevisiae deletion strains, locus YLL001W, strain dnm1, active compounds read low): 0.932 | normalized growth (S. cerevisiae deletion strains, locus YLL026W, active compounds read low): 0.962 | normalized growth (S. cerevisiae deletion strains, locus YLL041C, strain sdh2, active compounds read low): 0.976 | normalized growth (S. cerevisiae deletion strains, locus YLR027C, strain aat2, active compounds read low): 0.976 | normalized growth (S. cerevisiae deletion strains, locus YLR039C, strain RIC1, active compounds read low): 0.989 | normalized growth (S. cerevisiae deletion strains, locus YLR058C, strain SHM2, active compounds read low): 1 | normalized growth (S. cerevisiae deletion strains, locus YLR102C, strain apc9, active compounds read low): 1.01 | normalized growth (S. cerevisiae deletion strains, locus YLR113W, strain HOG1, active compounds read low): 1.04 | normalized growth (S. cerevisiae deletion strains, locus YLR221C, strain rsa3, active compounds read low): 0.89 (active) | normalized growth (S. cerevisiae deletion strains, locus YLR258W, strain gsy2, active compounds read low): 0.976 | normalized growth (S. cerevisiae deletion strains, locus YLR262C, strain YPT6 (second series), active compounds read low): 0.996 | normalized growth (S. cerevisiae deletion strains, locus YLR262C, strain YPT6, active compounds read low): 0.988 | normalized growth (S. cerevisiae deletion strains, locus YLR268W, strain sec22, active compounds read low): 1.03 | normalized growth (S. cerevisiae deletion strains, locus YLR320W, strain mms22, active compounds read low): 0.987 | normalized growth (S. cerevisiae deletion strains, locus YLR330W, strain CHS5, active compounds read low): 0.999 | normalized growth (S. cerevisiae deletion strains, locus YLR342W, strain FKS1 (second series), active compounds read low): 1.03 | normalized growth (S. cerevisiae deletion strains, locus YLR342W, strain FKS1, active compounds read low): 0.983 | normalized growth (S. cerevisiae deletion strains, locus YLR357W, strain rsc2, active compounds read low): 0.98 | normalized growth (S. cerevisiae deletion strains, locus YLR370C, strain arc18, active compounds read low): 0.936 | normalized growth (S. cerevisiae deletion strains, locus YLR371W, strain rom2, active compounds read low): 0.989 | normalized growth (S. cerevisiae deletion strains, locus YLR384C, strain iki3, active compounds read low): 0.97 | normalized growth (S. cerevisiae deletion strains, locus YLR418C, strain cdc73, active compounds read low): 0.947 | normalized growth (S. cerevisiae deletion strains, locus YML016C, strain PPZ1, active compounds read low): 0.995 | normalized growth (S. cerevisiae deletion strains, locus YML032C, strain rad52, active compounds read low): 1.01 | normalized growth (S. cerevisiae deletion strains, locus YML120C, strain ndi1, active compounds read low): 0.926 | normalized growth (S. cerevisiae deletion strains, locus YML124C, strain tub3, active compounds read low): 1 | normalized growth (S. cerevisiae deletion strains, locus YMR058W, strain fet3, active compounds read low): 0.96 | normalized growth (S. cerevisiae deletion strains, locus YMR078C, strain ctf18, active compounds read low): 0.995 | normalized growth (S. cerevisiae deletion strains, locus YMR125W, strain sto1, active compounds read low): 0.954 | normalized growth (S. cerevisiae deletion strains, locus YMR129W, active compounds read low): 0.988 | normalized growth (S. cerevisiae deletion strains, locus YMR205C, strain PFK2, active compounds read low): 0.991 | normalized growth (S. cerevisiae deletion strains, locus YMR223W, strain ubp8, active compounds read low): 1 | normalized growth (S. cerevisiae deletion strains, locus YMR231W, strain pep5, active compounds read low): 0.987 | normalized growth (S. cerevisiae deletion strains, locus YMR307W, strain GAS1, active compounds read low): 0.974 and 0.988 | normalized growth (S. cerevisiae deletion strains, locus YNL067W, strain RPL9B, active compounds read low): 1 | normalized growth (S. cerevisiae deletion strains, locus YNL071W, strain lat1, active compounds read low): 0.995 | normalized growth (S. cerevisiae deletion strains, locus YNL128W, strain TEP1, active compounds read low): 0.997 | normalized growth (S. cerevisiae deletion strains, locus YNL175C, strain NOP13, active compounds read low): 1.02 | normalized growth (S. cerevisiae deletion strains, locus YNL183C, strain NPR1, active compounds read low): 0.987 | normalized growth (S. cerevisiae deletion strains, locus YNL197C, strain WHI3, active compounds read low): 1.12 | normalized growth (S. cerevisiae deletion strains, locus YNL209W, strain ssb2, active compounds read low): 0.959 | normalized growth (S. cerevisiae deletion strains, locus YNL224C, strain SQS1, active compounds read low): 1.01 | normalized growth (S. cerevisiae deletion strains, locus YNL233W, strain BNI4, active compounds read low): 0.984 | normalized growth (S. cerevisiae deletion strains, locus YNL248C, strain rpa49, active compounds read low): 1.03 | normalized growth (S. cerevisiae deletion strains, locus YNL250W, strain rad50, active compounds read low): 1.01 | normalized growth (S. cerevisiae deletion strains, locus YNL271C, strain bni1, active compounds read low): 1.01 | normalized growth (S. cerevisiae deletion strains, locus YNL298W, strain CLA4, active compounds read low): 1.01 | normalized growth (S. cerevisiae deletion strains, locus YNL307C, strain MCK1, active compounds read low): 1 | normalized growth (S. cerevisiae deletion strains, locus YNL322C, strain KRE1 (second series), active compounds read low): 0.963 | normalized growth (S. cerevisiae deletion strains, locus YNL322C, strain KRE1, active compounds read low): 0.995 | normalized growth (S. cerevisiae deletion strains, locus YNR049C, strain mso1, active compounds read low): 0.956 | normalized growth (S. cerevisiae deletion strains, locus YNR052C, strain pop2, active compounds read low): 1 | normalized growth (S. cerevisiae deletion strains, locus YOL006C, strain TOP1, active compounds read low): 1.04 | normalized growth (S. cerevisiae deletion strains, locus YOL012C, strain htz1): 0.798 | normalized growth (S. cerevisiae deletion strains, locus YOL147C, strain pex11, active compounds read low): 0.998 | normalized growth (S. cerevisiae deletion strains, locus YOR001W, strain rrp6, active compounds read low): 0.979 | normalized growth (S. cerevisiae deletion strains, locus YOR061W, strain CKA2, active compounds read low): 1.01 | normalized growth (S. cerevisiae deletion strains, locus YOR069W, strain VPS5, active compounds read low): 1 | normalized growth (S. cerevisiae deletion strains, locus YOR070C, strain gyp1, active compounds read low): 0.993 | normalized growth (S. cerevisiae deletion strains, locus YOR080W, strain dia2, active compounds read low): 0.956 | normalized growth (S. cerevisiae deletion strains, locus YOR083W, strain WHI5 (second series), active compounds read low): 1.02 | normalized growth (S. cerevisiae deletion strains, locus YOR083W, strain WHI5, active compounds read low): 1.01 | normalized growth (S. cerevisiae deletion strains, locus YOR106W, strain vam3, active compounds read low): 0.969 | normalized growth (S. cerevisiae deletion strains, locus YOR136W, strain idh2, active compounds read low): 1.01 | normalized growth (S. cerevisiae deletion strains, locus YOR144C, strain elg1, active compounds read low): 1 | normalized growth (S. cerevisiae deletion strains, locus YOR184W, strain ser1, active compounds read low): 1.01 | normalized growth (S. cerevisiae deletion strains, locus YOR231W, strain MKK1, active compounds read low): 1.04 | normalized growth (S. cerevisiae deletion strains, locus YOR265W, strain rbl2, active compounds read low): 0.963 | normalized growth (S. cerevisiae deletion strains, locus YOR270C, strain vph1, active compounds read low): 0.988 | normalized growth (S. cerevisiae deletion strains, locus YOR290C, strain snf2, active compounds read low): 0.952 | normalized growth (S. cerevisiae deletion strains, locus YOR316C, strain cot1, active compounds read low): 1.01 | normalized growth (S. cerevisiae deletion strains, locus YPL051W, strain arl3, active compounds read low): 0.949 | normalized growth (S. cerevisiae deletion strains, locus YPL055C, strain LGE1, active compounds read low): 0.998 | normalized growth (S. cerevisiae deletion strains, locus YPL078C, strain atp4, active compounds read low): 1.02 | normalized growth (S. cerevisiae deletion strains, locus YPL106C, strain sse1, active compounds read low): 0.929 | normalized growth (S. cerevisiae deletion strains, locus YPL240C, strain hsp82, active compounds read low): 0.974 | normalized growth (S. cerevisiae deletion strains, locus YPL241C, strain CIN2, active compounds read low): 0.998 and 1.01 | normalized growth (S. cerevisiae deletion strains, locus YPL256C, strain CLN2, active compounds read low): 1.09 | normalized growth (S. cerevisiae deletion strains, locus YPR119W, strain clb2, active compounds read low): 0.996 | normalized growth (S. cerevisiae deletion strains, locus YPR141C, strain kar3, active compounds read low): 0.992 | normalized growth (S. cerevisiae deletion strains, locus YPR163C, strain tif3, active compounds read low): 0.991 | normalized growth (S. cerevisiae deletion strains, locus YPR167C, strain met16, active compounds read low): 1 | normalized growth (S. cerevisiae deletion strains, strain wtn01, active compounds read low): 1.04 | normalized growth (S. cerevisiae strains, strain wild type, active compounds read low): 1
